target: SPATA2; test: pooled miR-30 sensor sort-seq; sequence = guide strand; settings: shRNA
Further: reference of the scale not given here.

Sequence | sensor-assay potency score (higher = more potent)
TTGACAGTACAGTAAGAGGGGC | -0.34
TGGAACTGCACGTACTTCCGAA | -0.761
TGAGTGGATTTCTAGCATCTGC | -1.11
TCACTCTTTTTGTAGCAGGGGT | -0.679
TCATAGAACTGGATCAGCCGGA | 0.651
TTGATGTAGCCCTTGGAGCTGG | -0.512
TTGTGAGTGGATTTCTAGCATC | -1.52
TCTTCCAGTAATGTCGACTTGA | 0.423
TTGTCCTTCACTTGTGAGTGGA | -0.193
TGAGACTTTTGAACACTGGGTG | 0.544
TCTGAGCAGCCACACATCCGGC | -1.47

target: SPATA5L1; test: as above; settings: shRNA

Sequence | sensor-assay potency score (higher = more potent)
TTGTCTTAAGTCCAACACCATC | -1.76
TTATCTAATCTTCCAGGTCGTA | -0.899
TTCTGAATCTCCAACAAACGGT | -0.635
TAATCTTCCAGGTCGTAACAAA | -1.18
TTGAACATCACATCCTGTCTTG | 0.227
TAGATGATCTTATCTAATCTTC | -0.209
TTCTTGAACATCACATCCTGTC | -0.27
TATCTAATCTTCCAGGTCGTAA | -0.994
TTAACTTCAGTTTTACATCTTC | 0.121
TGATCTTATCTAATCTTCCAGG | -0.767
TTGCTTGTCGAAATATCTGAGA | -0.878
AAAAACTTCTTGAAACTCCTGT | 1.07

target: SPATS2L; test: as above; settings: shRNA

Sequence | sensor-assay potency score (higher = more potent)
TTCATTATTGCTTTTGTTGGGA | 0.203
TATCTAGTTAGAGAAACGGTGC | -0.565
TTGTCTTTAGCATCTTTGTTGC | -0.548
TATTGTTCTTCTTTTTTCCTGT | 0.296
TTGATCTTCTTCACGGAACTAT | -0.0493
TTGTTGGGAACAACTGATCTAA | -0.513
TTCTTCTTTAACTTTATCCATT | -1.35
TTGAATTGCACTGCCATCCACA | 0.0707
TTTAGAACTTGAATTGCACTGC | 0.683
TTGGTTAGAAGATCCATTCTGC | 0.635
TTCGTTAGCAGAATCTGTGGAC | 0.593
TATATTCTGATTGACACTCTTT | 0.138

target: SPESP1; test: as above; settings: shRNA

Sequence | sensor-assay potency score (higher = more potent)
TTGTTTGGTTTGATCGACCAGA | -0.327
TCCATGTGTAACTAGCTCCTTA | -0.658
TTTTATTACTTGTTCGTCCTAC | 0.295
TTGTTTTGCAGCTGGCTCCGGC | -0.682
TATTGAATACTGTAGCAGCTTT | -0.369
